Values joined by “and” are separate entries in the source; they are usually repeats but may differ in a detail not shown here. Equal entries are not always repeated. Out of some 5,500 compounds screened, about 2,000 (36%) were called active. Roughly 18% stayed inconclusive and do not appear here. Rule as the data show it: active = normalized growth mostly below about 0.91 (no sharp cut-off); inconclusive = no clear call, values can overlap the other calls; inactive = mostly above about 0.92. Some of the results follow.
Experiment: chemical genetic growth profiling, strain panel (AID 1159580);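 also: tested at 20 µM; growth read once vehicle control cultures reached saturation at 30 °C; 1 = growth at the plate median or of vehicle wells; lower values mean less growth of the strain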
Conditions: S. cerevisiae deletion strains, growth OD
[1] = locus YAL040C, strain CLN3, stronger effect = lower value
[2] = locus YCL061C, strain MRC1 (second series), stronger effect = lower value
[3] = locus YDR363W, strain ESC2, stronger effect = lower value
[4] = locus YER002W, strain NOP16, stronger effect = lower value
[5] = locus YGR229C, strain SMI1, stronger effect = lower value
[6] = locus YMR263W, strain SAP30, stronger effect = lower value
[7] = locus YNL175C, strain NOP13, stronger effect = lower value
[8] = locus YNL197C, strain WHI3, stronger effect = lower value
[9] = locus YNL224C, strain SQS1, stronger effect = lower value
[10] = locus YOR083W, strain WHI5 (second series), stronger effect = lower value
[11] = locus YPL241C, strain CIN2, stronger effect = lower value

Measured: normalized growth

NN=C(N)N
inactive: locus YAL013W, strain DEP1, stronger effect = lower value 1.03 and 1.01 | [1] 0.987 and 0.992 | [2] 1 | [3] 1.03 | [4] 1.03 and 0.995 | [5] 1.03 | [6] 1.01 | locus YNL153C, strain GIM3, stronger effect = lower value 1.01 | [7] 1.02 and 1.01 | [8] 1.01 | [9] 0.993 and 1.03 | [10] 1.02 and 1.01 | [11] 1.01

CCN(CC)c1ncnc2c1ncn2[C@@H]1O[C@H](COP(=O)(O)OP(=O)(O)C(Br)(Br)P(=O)(O)O)[C@@H](O)[C@H]1O
inactive: [1] 1.05 | [2] 1 | [3] 0.937 | [4] 1 | [5] 0.992 | [6] 0.991 | locus YNL128W, strain TEP1, stronger effect = lower value 1 | [7] 0.992 | [8] 0.977 | [9] 0.971 | locus YNL322C, strain KRE1, stronger effect = lower value 0.995 | [10] 0.979 | [11] 1.01

O=C(CNC(=O)c1ccc(Cl)cc1)NO
inactive: locus YAL021C, strain ccr4, stronger effect = lower value 1.01 | locus YAL026C, strain drs2, stronger effect = lower value 1.01 | locus YAL030W, strain snc1, stronger effect = lower value 1.01 | locus YBL061C, strain skt5, stronger effect = lower value 1.01 | locus YBR009C, strain hhf1, stronger effect = lower value 1.01 | locus YBR023C, strain chs3, stronger effect = lower value 1.02 | locus YBR171W, strain sec66, stronger effect = lower value 1.02 | locus YBR231C, strain swc5, stronger effect = lower value 1.01 | locus YBR279W, strain paf1, stronger effect = lower value 1.01 | locus YCL011C, strain gbp2, stronger effect = lower value 1.01 | locus YCL016C, strain dcc1, stronger effect = lower value 1.02 | locus YCL061C, strain MRC1, stronger effect = lower value 1 | locus YCL069W, strain vba3, stronger effect = lower value 1.01 | locus YCR088W, strain abp1, stronger effect = lower value 1.01 | locus YDL005C, strain med2, stronger effect = lower value 1.02 | locus YDL040C, strain nat1, stronger effect = lower value 1.01 | locus YDR001C, strain nth1, stronger effect = lower value 1 | locus YDR069C, strain doa4, stronger effect = lower value 1.01 | locus YDR137W, strain rgp1, stronger effect = lower value 1.03 | locus YDR159W, strain sac3, stronger effect = lower value 1.01 | locus YDR195W, strain ref2 0.972 | locus YDR297W, strain sur2, stronger effect = lower value 1.04 | locus YDR334W, strain swr1, stronger effect = lower value 1.02 | locus YDR335W, strain msn5, stronger effect = lower value 1.02 | locus YDR392W, strain spt3, stronger effect = lower value 1 | locus YEL003W, strain gim4, stronger effect = lower value 1.01 | locus YEL037C, strain rad23, stronger effect = lower value 1.04 | locus YEL061C, strain CIN8 (second series), stronger effect = lower value 1.01 | locus YER015W, strain faa2, stronger effect = lower value 1.01 | locus YER016W, strain bim1, stronger effect = lower value 1.02 | locus YER111C, strain swi4, stronger effect = lower value 1.01 | locus YER155C, strain BEM2 (second series), stronger effect = lower value 1.03 | locus YFR010W, strain ubp6, stronger effect = lower value 1.02 | locus YGL167C, strain pmr1, stronger effect = lower value 1.01 | locus YGL173C, strain kem1, stronger effect = lower value 1.02 | locus YGL227W, strain vid30, stronger effect = lower value 1.01 | locus YGL240W, strain doc1, stronger effect = lower value 1.01 | locus YGL253W, strain hxk2, stronger effect = lower value 1.01 | locus YHR013C, strain ard1, stronger effect = lower value 1.04 | locus YHR027C, strain rpn1, stronger effect = lower value 1.01 | locus YHR030C, strain SLT2, stronger effect = lower value 1.02 | locus YHR079C, strain IRE1, stronger effect = lower value 1.03 | locus YHR142W, strain chs7, stronger effect = lower value 0.997 | locus YJL092W, strain hpr5, stronger effect = lower value 1.01 | locus YJL095W, strain BCK1 (second series), stronger effect = lower value 1 | locus YJL095W, strain BCK1, stronger effect = lower value 1.06 | locus YJL115W, strain asf1, stronger effect = lower value 1.02 | locus YJL129C, strain trk1, stronger effect = lower value 1.03 | locus YJL154C, strain vps35, stronger effect = lower value 1.02 | locus YJL164C, strain tpk1, stronger effect = lower value 1.01 | locus YJL166W, strain qcr8, stronger effect = lower value 1.01 | locus YJL187C, strain SWE1, stronger effect = lower value 1.01 | locus YJR066W, strain TOR1, stronger effect = lower value 0.941 | locus YKL160W, strain elf1, stronger effect = lower value 1.01 | locus YKR026C, strain gcn3, stronger effect = lower value 0.992 | locus YKR091W, strain srl3, stronger effect = lower value 1.01 | locus YLL001W, strain dnm1, stronger effect = lower value 1.03 | locus YLL026W, stronger effect = lower value 1.01 | locus YLL041C, strain sdh2, stronger effect = lower value 1.02 | locus YLR027C, strain aat2, stronger effect = lower value 1.01 | locus YLR113W, strain HOG1, stronger effect = lower value 1.04 | locus YLR221C, strain rsa3, stronger effect = lower value 1.01 | locus YLR258W, strain gsy2, stronger effect = lower value 1.02 | locus YLR262C, strain YPT6 (second series), stronger effect = lower value 1.03 | locus YLR320W, strain mms22, stronger effect = lower value 1.01 | locus YLR342W, strain FKS1, stronger effect = lower value 1.01 | locus YLR357W, strain rsc2, stronger effect = lower value 1.02 | locus YLR370C, strain arc18, stronger effect = lower value 1.01 | locus YLR384C, strain iki3, stronger effect = lower value 1.02 | locus YML120C, strain ndi1, stronger effect = lower value 1.01 | locus YMR058W, strain fet3, stronger effect = lower value 1.01 | locus YMR125W, strain sto1, stronger effect = lower value 1.01 | locus YMR129W, stronger effect = lower value 1.01 | locus YMR205C, strain PFK2, stronger effect = lower value 1.01 | locus YMR231W, strain pep5, stronger effect = lower value 1.02 | locus YNL071W, strain lat1, stronger effect = lower value 1.02 | locus YNL183C, strain NPR1, stronger effect = lower value 0.951 | locus YNL209W, strain ssb2, stronger effect = lower value 1.02 | locus YNL248C, strain rpa49, stronger effect = lower value 1.01 | locus YNL322C, strain KRE1 (second series), stronger effect = lower value 1.01 | locus YNR049C, strain mso1, stronger effect = lower value 1.01 | locus YOR001W, strain rrp6, stronger effect = lower value 1.02 | locus YOR070C, strain gyp1, stronger effect = lower value 1.02 | locus YOR080W, strain dia2, stronger effect = lower value 1.01 | locus YOR083W, strain WHI5, stronger effect = lower value 1.01 | locus YOR106W, strain vam3, stronger effect = lower value 1.02 | locus YOR231W, strain MKK1, stronger effect = lower value 1.01 | locus YOR265W, strain rbl2, stronger effect = lower value 1.01 | locus YOR270C, strain vph1, stronger effect = lower value 1.05 | locus YOR290C, strain snf2, stronger effect = lower value 1.03 | locus YPL051W, strain arl3, stronger effect = lower value 1.01 | locus YPL078C, strain atp4, stronger effect = lower value 1.01 | locus YPL106C, strain sse1, stronger effect = lower value 1.04 | locus YPL240C, strain hsp82, stronger effect = lower value 1.02 | locus YPL256C, strain CLN2, stronger effect = lower value 0.997
